Only some compounds are listed: those with a hit (about 19% of all), similar ones and a draw of the others.
Giardia kill = Giardia lamblia killing | Giardia lamblia trophozoite viability | activity change, % at 7.66 µM, hits read low | 0.15% of 340,000 active | AID 540267; in the data active = activity change below about -80%; inconclusive = between about -30% and that limit;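 also: parasites exposed to compound for two days anaerobically before the ATP read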
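Giardia lamblia trophozoites (100 cells/well) were incubated with compounds for 48 h at 37 deg C under anaerobic conditions. Viability was read as ATP content by one-step luminescence after 15-30 min at room temperature.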
DT40 TDP1 CPT = growth inhibition of DT40 Tdp1-/-;hTDP1 cells with camptothecin (screen for TDP1 inhibitors); chicken DT40 Tdp1-/-;hTDP1 cells + 20 nM CPT, ATP luminescence, 48 h; Potency, µM (titrated, usually from 46.2 µM), without a hit: at the top dose activity change, negative = growth inhibition, hits mostly inhibitors; 12% of 420,000 active; also: potency is read from the fitted curve at half-maximal effect; nearly all actives have a fitted effect of over 55% in size
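Chicken DT40 Tdp1-/- cells stably complemented with human TDP1 were seeded at 400 cells/well in medium containing 20 nM camptothecin, exposed to pin-transferred compounds, and grown at 37 °C for at least 48 hr. Viability was read as ATP luminescence.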
TDP1 block = inhibitors of human tyrosyl-DNA phosphodiesterase TDP1; recombinant TDP1, AlphaScreen DNA substrate cleavage; AID 485290; 0.28% of 350,000 active; Q9NUW8; Potency, µM (series often up to 130 µM), inactives show at the top dose activity change, negative = inhibition, most hits filed as inhibitors; also: potency is read from the fitted curve at half-maximal effect; nearly all actives have a fitted effect of over 40% in size
Target sequence (Q9NUW8 whole entry, looked up): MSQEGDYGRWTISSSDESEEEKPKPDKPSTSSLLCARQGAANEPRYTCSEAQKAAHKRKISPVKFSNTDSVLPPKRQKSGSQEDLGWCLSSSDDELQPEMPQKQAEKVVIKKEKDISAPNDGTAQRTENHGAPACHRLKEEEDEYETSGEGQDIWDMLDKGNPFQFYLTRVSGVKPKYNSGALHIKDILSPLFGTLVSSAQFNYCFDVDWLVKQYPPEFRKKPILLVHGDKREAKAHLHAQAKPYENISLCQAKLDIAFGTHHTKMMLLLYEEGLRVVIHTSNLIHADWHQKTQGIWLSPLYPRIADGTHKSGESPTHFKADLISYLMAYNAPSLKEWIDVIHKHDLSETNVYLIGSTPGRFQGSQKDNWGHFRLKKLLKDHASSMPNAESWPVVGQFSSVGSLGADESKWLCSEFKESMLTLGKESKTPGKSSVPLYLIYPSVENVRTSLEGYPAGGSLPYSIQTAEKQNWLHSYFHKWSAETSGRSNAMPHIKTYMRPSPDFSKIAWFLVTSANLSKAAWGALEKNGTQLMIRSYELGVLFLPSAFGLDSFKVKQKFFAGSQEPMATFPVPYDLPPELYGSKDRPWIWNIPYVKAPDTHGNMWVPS
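Tdp1 1 nM final; 15 min RT w/ cpd; substrate 15 nM, 5 min; beads 10 ug/ml, 10 min; AlphaScreen read. Neg ctrl: no enzyme.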
ELG1 repair inh = ELG1-dependent DNA repair inhibition; 2.3% of 330,000 active; HEK293T ELG1-luciferase reporter, luminescence, 16 h; DNA damage induced by 5-fluorouridine; Potency, µM (top dose mostly 46.1 µM), without a hit: at the top dose activity change, negative = inhibition, hits mostly inhibitors; AID 504467; also: potency is read from the fitted curve at half-maximal effect; nearly all actives have a fitted effect of over 55% in size
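Step one: seed 2,000 cells per well. Step two: pin-transfer compound or DMSO alongside 5-fluorouridine. Step three: incubate 16 hr, 37 °C, 5% CO2. Step four: add ONE-Glo, wait 30 min, read luminescence.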
TDP1 cell noCPT = qHTS for Inhibitors of human tyrosyl-DNA phosphodiesterase 1 (TDP1): qHTS in cells in absence of CPT. 15% of 420,000 active. Potency, µM (highest dose often 46.2 µM), for inactives: top-dose activity change, negative = growth inhibition, hits mostly inhibitors. DT40 Tdp1-/- hTDP1 cells, no CPT, ATP luminescence, 48 h; also: potency is read from the fitted curve at half-maximal effect; nearly all actives have a fitted effect of over 55% in size
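Luminescent ATP content (CellTiter-Glo) served as the growth readout. Knockout chicken DT40 cells expressing human TDP1 were exposed to compounds without camptothecin for a minimum 48 hr at 37 °C.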
IL-1B inflam inh = inhibitors of inflammasome signaling (IL-1 beta secretion); THP-1 LPS/ATP IL-1B secretion, AlphaLISA, 16 h; active compounds read low; activity change, % at 57.5 µM; 4.7% of 360,000 active; AID 743279; in the data active = activity change below about -50%; inconclusive = mostly about -30% to -49%
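THP-1 cells pretreated 1 hr with compounds (up to 57.5 uM final), then stimulated with LPS (250 ng/mL final) plus ATP (1.25 mM final); secreted IL-1B measured by AlphaLISA after 16 hr, decreased signal indicating inhibition.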
* marks the source's active call; other numbers are inactive results; [ ] = another dose, or the depositor's remark. Unless noted, calls follow the shape of the dose curve; as a rule, active = well fitted curve in the direction sought with a large enough effect; inconclusive = small, poorly fitted or top-dose-only effect, or another doubt; inactive = no such curve, though single readings can be large; an effect the other way counts as inactive or inconclusive. % is scaled to controls: 0 for no effect and ±100 for the full control effect.

How did CCCCn1c(N)c(N(CCOC)C(=O)CSCc2cccc(C)c2)c(=O)[nH]c1=O do in these assays?
Giardia kill: 4; DT40 TDP1 CPT: -24%; TDP1 block: 1%; ELG1 repair inh: 4%; TDP1 cell noCPT: -5%; IL-1B inflam inh: -6

Results for COc1ccc(OC)c(CCNC(=O)C(C)n2nc(C)c3c(C)n(-c4ccc(C)cc4)nc3c2=O)c1 (stereo not given) ?
Giardia kill: 1; DT40 TDP1 CPT: inconclusive; TDP1 block: 8%; ELG1 repair inh: -13%; TDP1 cell noCPT: 18µM*; IL-1B inflam inh: 7

What do the screens show for `CCN(CC)C(=S)SC1CCCCN(C(=O)c2ccccc2)C1=O` (stereo not given)?
Giardia kill: 10; DT40 TDP1 CPT: 18µM*; TDP1 block: -4%; ELG1 repair inh: -3%; TDP1 cell noCPT: -2%; IL-1B inflam inh: -3

How did Cc1ccc(NC(=O)C2CCCN2S(=O)(=O)c2ccc3c(c2)CCCC(=O)N3)cc1C (stereo not given) do in these assays?
DT40 TDP1 CPT: inconclusive; TDP1 block: -5%; TDP1 cell noCPT: 21µM*

Results for CCCCC(CC)CN1CN(CC(CC)CCCC)CC(C)(N)C1 (stereo not given) ?
Giardia kill: 6; DT40 TDP1 CPT: 0.16µM*; TDP1 block: 9%[56.1 µM]; TDP1 cell noCPT: 0.23µM*; IL-1B inflam inh: -20

Results for CS(=O)(=O)N(CCc1ccccc1)CC(=O)N1CCN(c2ccc(F)cc2)CC1 ?
Giardia kill: 3; DT40 TDP1 CPT: inconclusive; TDP1 block: 1%; ELG1 repair inh: inconclusive; TDP1 cell noCPT: 23µM*; IL-1B inflam inh: -13

How did CC(c1nc2ccccc2[nH]1)n1c(=O)c(-c2ccco2)nc2ccccc21 (stereo not given) do in these assays?
DT40 TDP1 CPT: 13µM*; TDP1 cell noCPT: 18µM*; IL-1B inflam inh: inconclusive

How did Cc1ccc(-c2nc3ccccc3n3c(-c4ccccc4)c4c(=O)n(C)c(=O)n(C)c4c23)cc1 do in these assays?
DT40 TDP1 CPT: -3%; TDP1 block: 1%; TDP1 cell noCPT: -19%

Results for COc1ccc(OCC(=O)N(Cc2ccco2)C2CCS(=O)(=O)C2)cc1 (stereo not given) ?
Giardia kill: 2; DT40 TDP1 CPT: 6%; ELG1 repair inh: -10%; TDP1 cell noCPT: -31%; IL-1B inflam inh: -22

What do the screens show for `COc1ccc(-c2nc(NC(=O)c3ccc(OCC(=O)Nc4ccc(F)cc4)c(OC)c3)sc2C)cc1`?
Giardia kill: 7; DT40 TDP1 CPT: inconclusive; TDP1 block: 6%; ELG1 repair inh: inconclusive; TDP1 cell noCPT: 18µM*; IL-1B inflam inh: -1

Results for Cc1cc(-c2ccc(C)c(S(=O)(=O)NCC3CCN(Cc4ccc(F)cc4)CC3)c2)on1 ?
Giardia kill: 3; DT40 TDP1 CPT: 18µM*; TDP1 block: 3%; ELG1 repair inh: -20%; TDP1 cell noCPT: inconclusive; IL-1B inflam inh: -88*

What do the screens show for `Cc1ccccc1N/N=C/c1sc(=O)n(Cc2cccc(C(=O)O)c2)c1Cl`?
Giardia kill: -14; DT40 TDP1 CPT: inconclusive; ELG1 repair inh: 5%; TDP1 cell noCPT: 21µM*; IL-1B inflam inh: -15

How did COc1cccc2cc(-c3nnc(-c4ccccc4)o3)c(=O)oc12 do in these assays?
Giardia kill: inconclusive; DT40 TDP1 CPT: 1%; TDP1 block: 1%; ELG1 repair inh: inconclusive; TDP1 cell noCPT: -17%; IL-1B inflam inh: inconclusive

How did Cc1ccc2nc3n(c(=O)c2c1)-c1ccccc1C(=O)NC3Cc1ccc(O)cc1 (stereo not given) do in these assays?
TDP1 block: 1%; ELG1 repair inh: 13%

What do the screens show for `COC(=O)C1(Cc2cc(-c3ccc(OC)cc3OC)no2)CCN(C(=O)OC(C)(C)C)CC1`?
Giardia kill: 4; DT40 TDP1 CPT: inconclusive; ELG1 repair inh: inconclusive; TDP1 cell noCPT: 21µM*; IL-1B inflam inh: 6

What do the screens show for `COc1ccccc1-c1cnc(C(O)c2ccc(C(C)(C)C)cc2)[nH]1` (stereo not given)?
DT40 TDP1 CPT: inconclusive; TDP1 cell noCPT: 18µM*; IL-1B inflam inh: -14

What do the screens show for `Cc1ccc(C2C3=C(CCCC3=O)Nc3nc(SCC(=O)NCc4ccco4)[nH]c(=O)c32)cc1` (stereo not given)?
Giardia kill: 7; DT40 TDP1 CPT: 4%; TDP1 block: -3%; ELG1 repair inh: 17%; TDP1 cell noCPT: 8%; IL-1B inflam inh: 32

What do the screens show for `Cc1ccc(S(=O)(=O)Oc2ccccc2/C=N/O)cc1`?
Giardia kill: -27; DT40 TDP1 CPT: -18%; TDP1 block: -5%; ELG1 repair inh: 2%; TDP1 cell noCPT: -30%; IL-1B inflam inh: -11

What do the screens show for `CCN(CC)C(=O)C(=O)c1cccn1-c1c(Cl)cccc1C#N`?
Giardia kill: -10; DT40 TDP1 CPT: -1%; TDP1 block: 0%; ELG1 repair inh: 3%; TDP1 cell noCPT: -22%; IL-1B inflam inh: -8

What do the screens show for `Cc1ccc(NC(=O)CC(C)CC(=O)NCc2ccccc2)cc1Cl` (stereo not given)?
Giardia kill: -8; DT40 TDP1 CPT: 13µM*; TDP1 block: 3%; ELG1 repair inh: -15%; TDP1 cell noCPT: inconclusive; IL-1B inflam inh: 36

Results for CCOc1ccc(C2CC(c3cccc(C)c3)n3ncnc3N2)cc1 (stereo not given) ?
Giardia kill: 4; DT40 TDP1 CPT: 13µM*; TDP1 block: 7%; ELG1 repair inh: -3%; TDP1 cell noCPT: 23µM*; IL-1B inflam inh: -12

How did O=C(NCc1ccccc1)c1nccnc1CO do in these assays?
Giardia kill: 2; DT40 TDP1 CPT: 24%; ELG1 repair inh: 2%; TDP1 cell noCPT: -5%; IL-1B inflam inh: 1

Results for CCn1c(=O)c(C(=O)Nc2ncccc2C)c(O)c2ccccc21 ?
Giardia kill: -14; DT40 TDP1 CPT: 2.3µM*; TDP1 block: 4%; ELG1 repair inh: -26%; TDP1 cell noCPT: 2.6µM*; IL-1B inflam inh: 7

Results for CC(C)(C)OC(=O)N1CCCC(C(=O)Nc2cccc(C(=O)NCc3ccccc3)c2)C1 (stereo not given) ?
Giardia kill: -18; DT40 TDP1 CPT: inconclusive; TDP1 cell noCPT: inconclusive; IL-1B inflam inh: -20

What do the screens show for `Cc1c(CC(=O)N2CCCCC2)c(=O)oc2cc3occ(C(C)(C)C)c3cc12`?
DT40 TDP1 CPT: inconclusive; TDP1 block: 5%; TDP1 cell noCPT: inconclusive

How did COc1cc(OC)c(OC)cc1CN1CCCC(C(=O)c2sccc2C)C1 (stereo not given) do in these assays?
Giardia kill: 3; DT40 TDP1 CPT: inconclusive; TDP1 block: 8%; ELG1 repair inh: 2%; TDP1 cell noCPT: inconclusive; IL-1B inflam inh: -6

How did CCOc1ccc2[nH]c(=O)c(C(c3nnnn3CC3CCCO3)N3CCc4ccccc4C3)cc2c1 (stereo not given) do in these assays?
Giardia kill: 7; DT40 TDP1 CPT: 16µM*; TDP1 block: 0%; ELG1 repair inh: -30%; TDP1 cell noCPT: 23µM*; IL-1B inflam inh: -24

What do the screens show for `CCN(CC)c1nc2ccccc2nc1C(=O)Nc1cc(OC)c(OC)c(OC)c1`?
DT40 TDP1 CPT: 16µM*; TDP1 block: 6%; TDP1 cell noCPT: 13µM*
